Laboratory results published in paper PMC7826789 (International Journal of Molecular Sciences, 2021).

Assays:
Conditions in all cases: Compound Concentration (nM):1000
KIT-autoinhibited = system: KIT-autoinhibited
KIT = system: KIT
LATS1 = system: LATS1
LATS2 = system: LATS2
LCK = system: LCK
LIMK1 = system: LIMK1
LIMK2 = system: LIMK2
LKB1 = system: T1, LKB1
T1 construct: gene STK11

LOK = system: T2, LOK
T2 construct: gene STK10

LRRK2(G2019S) = system: LRRK2(G2019S)
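Also: KINOMEscan scanMAX binding as percent activity remaining versus control; lower means stronger binding.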

Compound	Percent Control (KIT-autoinhibited)	Percent Control (KIT)	Percent Control (LATS1)	Percent Control (LATS2)	Percent Control (LCK)	Percent Control (LIMK1)	Percent Control (LIMK2)	Percent Control (LKB1)	Percent Control (LOK)	Percent Control (LRRK2(G2019S))
CC1=C(C(=O)Nc2ccc3[nH]ncc3c2)C(c2ccc3ccccc3c2)CC(=O)N1 (stereo not shown) [GSK270822A]	100%	80%	66%	7%	33%	100%	88%	100%	100%	77%
COc1ccc2cc(-c3c(-c4ccncc4)nc(-c4ccc(S(C)(=O)=O)cc4C)n3C)ccc2c1 [SB-633825]	91%	74%	67%	70%	54%	74%	29%	100%	1.3%	90%
NS(=O)(=O)c1ccc(N/N=C2\C(=O)Nc3ccc(Cl)cc32)cc1 [GW280670X]	42%	90%	100%	98%	96%	100%	100%	100%	100%	70%
COc1cc(C)c(N(C)C(=O)CN(C)C)cc1Nc1nc(Nc2cccc(F)c2C(N)=O)c2cc[nH]c2n1 [GSK2219385]	100%	100%	100%	80%	100%	100%	96%	83%	100%	8.8%
CCc1ccc(Oc2nccc(-c3c(-c4ccc(F)cc4)ncn3C3CCNCC3)n2)cc1 [SB-242719]	100%	83%	100%	70%	74%	75%	100%	84%	97%	83%
COc1cccc(-n2ncc3c(N/N=C/c4ccncc4)ncnc32)c1 [GW784752X]	100%	91%	100%	100%	35%	99%	100%	100%	100%	96%
NS(=O)(=O)c1ccc(N/N=C2\C(=O)Nc3ccc(C(=O)NCCc4c[nH]cn4)cc32)cc1 [GW300660X]	93%	100%	100%	100%	100%	100%	100%	100%	100%	71%
COc1ccc2c(-c3ccnc(Nc4cccc(OC(F)(F)F)c4)n3)cnn2n1 [GW810372X]	81%	86%	100%	91%	100%	94%	100%	100%	100%	86%
NS(=O)(=O)c1ccc(N/N=C2\C(=O)Nc3ccc(C(=O)NCc4ccncc4)cc32)cc1 [GW300657X]	99%	87%	100%	67%	100%	100%	90%	100%	100%	89%
COc1cccc(-c2c[nH]c3c(N/N=C/c4ccncc4)ncnc23)c1 [GW814408X]	38%	5%	100%	89%	7.5%	100%	84%	88%	100%	89%
CC1=C(C(=O)Nc2ccc3[nH]ncc3c2)C(c2ccc(Cl)c(Cl)c2)CC(=O)N1 (stereo not shown) [GSK299115A]	100%	100%	60%	1.5%	80%	94%	63%	100%	71%	100%
Cl.O=C(Nc1ccc(Oc2ccc3[nH]c(NC(=O)c4ccco4)nc3c2)cc1)Nc1cc(C(F)(F)F)ccc1F [GW683134A]	83%	0.4%	100%	97%	6.3%	76%	84%	87%	0.1%	66%
NS(=O)(=O)c1ccc(N/N=C2\C(=O)Nc3ccc(-c4cnco4)cc32)cc1 [GW276655]	81%	58%	56%	65%	89%	60%	67%	100%	92%	17%
CN(C)c1cc2c(Nc3ccc4c(cnn4Cc4ccccc4)c3)ncnc2cn1 [GW282974X]	100%	100%	100%	65%	77%	100%		100%	20%	93%
CCn1c(-c2nonc2N)nc2c(C#CC(C)(C)O)nc(OCCNC)cc21.Cl [GSK949675]	100%	100%	65%	11%	100%	100%	100%	70%	100%	100%
O=C1Nc2ccc(C(=O)c3ccco3)cc2C1=Cc1cc(Cl)c(O)c(Cl)c1 [GW406108X]	82%	62%	100%	92%	89%	100%	100%	100%	94%	6.9%
C/C(Nc1ccc(S(N)(=O)=O)cc1)=C1/C(=O)Nc2ccccc21 [GW335962X]	28%	99%	100%	83%	91%	100%	94%	86%	79%	47%
CCS(=O)(=O)c1ccc(OC)c(Nc2ncc(-c3cccc(F)c3)o2)c1 [GW621970X]	14%	13%	94%	100%	25%	100%	100%	100%	100%	100%
O=C(Nc1n[nH]c2nc(-c3ccc(O)cc3)c(Br)cc12)C1CC1 [SB-725317]	86%	84%	100%	94%	83%	100%	100%	100%	95%	96%
COc1cc(/C=N/Nc2ncnc3[nH]ncc23)ccc1O [GW578748X]	57%	56%	100%	52%	42%	100%	100%	100%	100%	49%
